PubChem BioAssay (NCATS)
Records with an inconclusive call do not appear. A call without a number means that no potency is given here. The source made the active and inactive calls. Calls come from the whole dose curve; as a rule, active = well fitted cell-killing curve with a large enough effect; inconclusive = small, poorly fitted or top-dose-only effect, or effect the other way; inactive = no such curve, though single readings can be large or run the other way.

Test: Cell Viability - LYMP2-005 (AID 967)
Conditions: LYMP2-005 lymphoblastoid cell viability; series mostly up to 92.2 µM
Source text: NIH Chemical Genomics Center [NCGC]
NIH Molecular Libraries Screening Centers Network [MLSCN]
National Institutes of Environmental Health Sciences [NIEHS]
National Toxicology Program [NTP]
We have developed a 1536-well cell-based assay for quantitative high throughput screening (qHTS) against a number of cell lines to determine in vitro cytotoxicity of small molecules. This particular assay uses a human lymphoblastoid cell line (LYMP2-005) purchased from Coriell Institute for Medical Research.
NCGC Assay Protocol Summary:
The CellTiter-Glo luminescent cell viability assay (Promega) is a homogeneous method to measure the number of viable cells in culture. The end point readout of this assay is based on quantitation of intracellular ATP, an indicator of metabolic activity, using the luciferase reaction. Luciferase catalyzes the oxidation of beetle Luciferin to oxyluciferin and light in the presence of ATP. The luminescent signal is proportional to amount of ATP present.
Using the CellTiter-Glo luminescent cell viability assay, the amount of cellular ATP was measured in the lymphoblastoid cell line with complete culture medium following compound treatment for 24 hours. The assay was performed in opaque white Kalypsys 1536-well plates. In the screen, tetraoctylammonium bromide was used as positive control. Library compounds were measured for their ability to cause acute toxicity in the cell line, as reflected by a decrease in intracellular ATP levels, in a concentration-dependent manner. […] AC50 values were determined from concentration-response data modeled with the standard Hill equation.
qHTS protocol for CellTiter Glo lymphoblastoid cellular assay
[Step] [Parameter] [Value] [Description]
1. Reagent; 5 uL; 2500 lymphoblastoid cells/well
2. Time; 5 hr; 37 C incubation
4. Controls; 23 nL; Tetraoctylammonium bromide 6.4pM to 92 uM
5. Time; 24 hr; 37 C incubation
6. Reagent; 5 uL; CellTiter Glo reagent
7. Time; 30 min; Room Temperature
8. Detection; Luminescence; Viewlux plate reader
Keywords: cell viability, cytotoxicity, lymphoblastoid cell line, luminescence, NTPHTS, NTPHTS_NCGC, NIEHS, DSSTox, MLSMR, MLSCN, NIH Roadmap, qHTS, NCGC
Potency is the fitted concentration of half-maximal effect.

With `Clc1nc(Cl)nc(Nc2ccccc2Cl)n1` as the compound, how does the Potency read?
The Potency was “inactive”.

Which Potency does the source give for `CCCCCCCC(=O)Cl` here?
Its Potency is “inactive”.

For `Oc1ccc(Cl)cc1Cl`, which Potency is on record?
Its Potency is “inactive”.

For `OCC(Br)CBr` (stereo not given), which Potency is on record?
Its Potency is “inactive”.

For `O=C(Cl)C(Cl)(Cl)Cl`, which Potency is on record?
Its Potency is “inactive”.

With `CCOc1ccc(N)cc1` as the compound, how does the Potency read?
Its Potency is “inactive”.

With `COC1=CC(=O)O[C@@H](/C=C/c2ccc3c(c2)OCO3)C1` as the compound, how does the Potency read?
The Potency was “inactive”.

For `C=CCc1ccc(OC)cc1`, which Potency is on record?
The Potency was “inactive”.

Which Potency does the source give for `CCC[CH2][Sn]([Cl])([Cl])[Cl]` here?
The Potency was “inactive”.

With `CCCCOC(=O)c1ccccc1C(=O)OCCCC` as the compound, how does the Potency read?
Its Potency is “inactive”.

For `ClC1=C(Cl)C2(Cl)C3C4CC(C5OC45)C3C1(Cl)C2(Cl)Cl` (stereo not given), which Potency is on record?
Its Potency is 20 µM (active).

Which Potency does the source give for `Nc1ccccc1Cl` here?
Its Potency is “inactive”.

For `CC(C)(C)OOC(C)(C)C`, which Potency is on record?
Its Potency is “inactive”.

Which Potency does the source give for `[O-][Br+2]([O-])O` here?
Its Potency is “inactive”.

Which Potency does the source give for `COC(=O)NC(=S)Nc1ccccc1NC(=S)NC(=O)OC` here?
Its Potency is “inactive”.

Which Potency does the source give for `C[C@H]1CCCC(=O)CCC/C=C/c2cc(O)cc(O)c2C(=O)O1` here?
The Potency was “inactive”.

With `C=CCOC(=O)c1ccccc1N` as the compound, how does the Potency read?
Its Potency is “inactive”.

With `CC(=O)[O-].CC(=O)[O-].O.O.O.[Pb+2]` as the compound, how does the Potency read?
The Potency was “inactive”.

For `Cc1ccc([N+](=O)[O-])cc1C`, which Potency is on record?
The Potency was “inactive”.

Which Potency does the source give for `O=C(Cl)/C=C/C(=O)Cl` here?
The Potency was “inactive”.

With `C=C(C)C#N` as the compound, how does the Potency read?
The Potency was “inactive”.

For `Clc1nc(Cl)nc(Cl)n1`, which Potency is on record?
The Potency was “inactive”.

Which Potency does the source give for `NC(=S)Nc1ccccc1` here?
The Potency was “inactive”.

Which Potency does the source give for `ClC(Cl)=C(Cl)C(Cl)=C(Cl)Cl` here?
The Potency was “inactive”.

Which Potency does the source give for `Clc1cc(Cl)c(-c2cc(Cl)c(Cl)cc2Cl)cc1Cl` here?
Its Potency is “inactive”.

Which Potency does the source give for `COc1ccc(N)cc1` here?
Its Potency is “inactive”.

Which Potency does the source give for `Nc1ccc(Br)cc1` here?
Its Potency is “inactive”.

With `Cc1cccc(C#N)c1` as the compound, how does the Potency read?
Its Potency is “inactive”.

Which Potency does the source give for `CCCOC(=O)c1ccccc1C(=O)OCCC` here?
Its Potency is “inactive”.

For `OCC1CO1` (stereo not given), which Potency is on record?
The Potency was “inactive”.

Which Potency does the source give for `Cc1cccc([N+](=O)[O-])c1` here?
The Potency was “inactive”.

For `N#CCCCl`, which Potency is on record?
Its Potency is “inactive”.

Which Potency does the source give for `C=C(Cl)Cl` here?
Its Potency is “inactive”.

Which Potency does the source give for `Cc1ccccc1N` here?
Its Potency is “inactive”.

For `Brc1ccccc1`, which Potency is on record?
The Potency was “inactive”.

With `O=C=NC1CCCCC1` as the compound, how does the Potency read?
Its Potency is “inactive”.

Which Potency does the source give for `C[C@]12CC[C@H]3[C@@H](CCC4=CC(=O)CC[C@@]43C)[C@@H]1CC[C@@H]2O` here?
Its Potency is “inactive”.

With `Clc1ccc2ccccc2c1` as the compound, how does the Potency read?
Its Potency is “inactive”.

Which Potency does the source give for `c1ccc(OP(Oc2ccccc2)Oc2ccccc2)cc1` here?
The Potency was “inactive”.

Which Potency does the source give for `O=NN(CCO)CCO` here?
The Potency was “inactive”.
